Screening results as filed in PubChem.
HCV inh: blocks hepatitis C virus; Huh7.5.1 HCVcc-Cre infection, luciferase reporter, 44 h; Potency, µM (highest dose often 41.8 µM), for the others: at the highest dose activity change, negative = inhibition, hits mostly inhibitors; AID 651820; 340,000 compounds, 3.4% hits
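Antiviral activity was scored by luciferase reporter output from cells infected with HCVcc-Cre (~0.5 moi) in presence of compound, 44 h infection period, cells seeded 1,000/well 4 h prior.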
Pf growth 96h: P. falciparum growth inhibition at 96 hours | 320,000 compounds, 6.9% hits | Potency, µM (titrated, usually from 28.7 µM), without a hit: at the highest dose activity change, negative = inhibition, usual class: inhibitors | AID 504834 | P. falciparum luciferase reporter growth, 96 h
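Two-generation exposure (96 h) targets delayed-death phenotype. Reporter parasites carrying integrated firefly luciferase, in red cells at 2% hematocrit and 0.05% parasitemia final, kept at 37 C, 5% CO2; luminescence loss indicates inhibition.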
Pf growth 48h: inhibits P. falciparum growth in the first generation, 48 h. Potency, µM (highest dose often 28.7 µM), inactives show top-dose activity change, negative = inhibition, actives largely listed as inhibitors. P. falciparum luciferase growth in erythrocytes, 48 h. 310,000 compounds, 5.9% hits
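Firefly luciferase activity from engineered P. falciparum reports growth; inhibitors lower the luminescent signal. Cultures contained 2% hematocrit erythrocytes at 0.1% final parasitemia.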
AMA1 RON2 block: AMA1-RON2 (P. falciparum) interaction inhibition; AlphaScreen AMA1-biotinylated RON2 peptide binding; Potency, µM (titrated, usually from 58.2 µM), for inactives: at the top dose activity change, negative = inhibition, actives largely listed as inhibitors; 360,000 compounds, 0.2% hits;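 further: 0% = vehicle wells and -100% = peptide control; nearly all actives have a fitted effect of over 45% in size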
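AMA1 (3D7) with his tag at 25 nM final met compounds first, then biotinylated RON2 peptide at 25 nM; detection used donor plus acceptor beads, 10 µg/mL apiece, read by AlphaScreen after 30 min at room temperature.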
The depositor's hits bear a star; u = inconclusive; x = no result shown; [ ] = dose if it differs, or a comment. In the library only some 11% were active in any assay of this set; here they are far more common. The call rests on the fitted dose curve; in most records, active means well fitted curve in the direction sought with a large enough effect; inconclusive means small, poorly fitted or top-dose-only effect, or another doubt; inactive means no such curve, though single readings can be large; an effect the other way counts as inactive or inconclusive. Unless noted, on the % scale 0 is the no-effect control and ±100 the full control effect; potency means the concentration at half of the fitted maximal effect.

SMILES	HCV inh	Pf growth 96h	Pf growth 48h	AMA1 RON2 block
CC(C)C(=O)N1CCC2(CC1)Oc1ccc(Cl)cc1C(=O)C21CC(c2cccnc2)=NO1 (centres undefined)	13%	u	u	-2%
CN(C)S(=O)(=O)c1cccc(NC(=O)c2cc([N+](=O)[O-])ccc2N2CCCCC2)c1	u	u	13µM*	0%
CC1CCCN(CCCNC(=O)C2CC(=O)N(c3ccc(F)c(Cl)c3)C2)C1 (centres undefined)	u	8%	15µM*	-4%
COc1ccc(C2Nc3ccccc3C(=O)N2NS(=O)(=O)c2ccccc2)cc1OC (centres undefined)	u	u	u	6%
COc1ccc(CN=C2NC(=O)CC(C(=O)Nc3ccccc3C)S2)cc1 (centres undefined)	12%	0%	-10%	307%
CCc1c(C(=O)c2ccc(Cl)cc2)oc2c(C)c3oc(=O)cc(C)c3cc12	1%	4%	5%	0%
CCOC(=O)c1c(CN2CCOCC2)n(-c2ccccc2)c2cc(Br)c(O)cc12	-7%	1.9µM*	1.7µM*	4%
N#Cc1cc(C(=O)c2ccccc2OCC(=O)Nc2ccccc2Cl)cn(C2CCCCC2)c1=O	u	u	u	2%
CCOC(=O)c1c(CSC(=N)N)n(-c2ccc(C)cc2)c2cc(Br)c(OC(C)=O)cc12	u	3.3µM*	7.4µM*	-5%
Cn1c(=O)c2c(nc3n2CC(COc2ccccc2)O3)n(C)c1=O (centres undefined)	15%	9.3µM*	0%	6%
N/C(=N\OC(=O)c1cc(Cl)ccc1Cl)c1ccccn1	11µM*	u	158%	64%
O=C(c1cc2ccccc2[nH]1)N(Cc1cccnc1)CC1CCCN(C2CCCCC2)C1 (centres undefined)	u	u	10µM*	-6%
CC(C)CCN1CCN(Cc2ccsc2)CC1CCO (centres undefined)	13%	13µM*	6%	6%
Cc1nc2nc(NCc3cccs3)nn2c(C)c1Cl	3%	38%	x	5%
COCCNC(=O)CSc1nnc(-c2ccccc2F)n1Cc1ccccc1	21%	1%	-1%	-5%
COc1ccc(Cl)cc1C(=O)OCC(=O)NCCNC(=O)COC(=O)c1cc(Cl)ccc1OC	-12%	23%	6%	2%
O=C(Nc1ccc2oc(-c3cccnc3)nc2c1)c1ccc2c(c1)OCCO2	-28%	u	8.3µM*	-11%
Cn1c(=O)c2c(nc3n2CC(COc2ccc(Cl)cc2)O3)n(C)c1=O (centres undefined)	-26%	u	-11%	-6%
Cc1cccc(-c2csc(N3CCC(C(N)=O)CC3)n2)c1	x	14%	u	x
O=C(c1cc(-n2cnnc2)ccc1Cl)N1CCN(c2nc(-c3ccccc3)cs2)CC1	10µM*	0%	3%	-13%
O=C(OCc1ccccc1)c1cn(-c2ccccc2)nc1-c1ccncc1	17%	9.3µM*	u	-7%
CCCc1nnc(NC(=S)Nc2ccccc2)s1	-15%	27%	62%	37%
CC(C)(C)c1ccc(C(=O)N2CCC(C(=O)c3ccccc3)CC2)cc1	-25%	u	5%[0.00184 µM]	3%
O=C(NC1CCN(Cc2ccccc2)CC1)c1ccccc1OCc1ccccc1	25µM*	9.3µM*	u	-2%
O=C(O)/C=C/C(=O)NCCCc1ccccc1	12%	u	21%	14%
COc1ccc(CCNC(=O)COc2ccc(N(C)S(=O)(=O)c3ccc(C)cc3)cc2)cc1OC	u	2%	-22%	0%
Cc1ccccc1OCC(=O)NS(=O)(=O)c1ccc(Cl)cc1	17%	5.2µM*	-10%	-13%
COCCNC(=O)CSc1nc(-c2ccccc2)c(-c2ccccc2)o1	u	x	8.3µM*	0%
O=C1C=C(NCc2ccccc2)C2(CCCCC2)O1	-18%	-4%[5.75 µM]	-11%	1%
Cn1c(C(=O)NC2CCCCC2)cc2c(=O)n(C)c3ccccc3c21	u	10µM*	x	-9%
